Assay outcomes as filed in PubChem.
This is a sample that favours compounds with a hit; in the whole collection about 6.9% have one here.
Mdm2-MdmX inh: inhibitors of human Mdm2/MdmX interaction; O15151+Q00987; SaOS-2 split-luciferase Mdm2/MdmX complementation, luminescence; inhibition, % at 8 µM; 3% of 330,000 active;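 active means inhibition of at least 50% at 8 µM in the primary screen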
Target sequence (O15151 whole entry, looked up): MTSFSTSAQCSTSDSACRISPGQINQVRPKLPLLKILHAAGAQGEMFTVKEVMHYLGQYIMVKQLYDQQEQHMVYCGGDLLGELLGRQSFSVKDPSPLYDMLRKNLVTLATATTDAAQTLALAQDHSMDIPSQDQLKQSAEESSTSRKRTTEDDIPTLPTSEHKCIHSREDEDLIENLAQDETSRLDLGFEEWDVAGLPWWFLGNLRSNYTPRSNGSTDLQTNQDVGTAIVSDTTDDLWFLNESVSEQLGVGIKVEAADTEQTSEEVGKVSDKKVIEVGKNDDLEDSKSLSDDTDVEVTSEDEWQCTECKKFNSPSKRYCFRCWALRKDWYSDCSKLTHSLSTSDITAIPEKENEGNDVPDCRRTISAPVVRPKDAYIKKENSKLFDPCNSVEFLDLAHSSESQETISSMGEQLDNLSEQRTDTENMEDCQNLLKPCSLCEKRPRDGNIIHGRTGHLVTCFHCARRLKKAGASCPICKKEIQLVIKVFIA
Target sequence (Q00987 whole entry, looked up): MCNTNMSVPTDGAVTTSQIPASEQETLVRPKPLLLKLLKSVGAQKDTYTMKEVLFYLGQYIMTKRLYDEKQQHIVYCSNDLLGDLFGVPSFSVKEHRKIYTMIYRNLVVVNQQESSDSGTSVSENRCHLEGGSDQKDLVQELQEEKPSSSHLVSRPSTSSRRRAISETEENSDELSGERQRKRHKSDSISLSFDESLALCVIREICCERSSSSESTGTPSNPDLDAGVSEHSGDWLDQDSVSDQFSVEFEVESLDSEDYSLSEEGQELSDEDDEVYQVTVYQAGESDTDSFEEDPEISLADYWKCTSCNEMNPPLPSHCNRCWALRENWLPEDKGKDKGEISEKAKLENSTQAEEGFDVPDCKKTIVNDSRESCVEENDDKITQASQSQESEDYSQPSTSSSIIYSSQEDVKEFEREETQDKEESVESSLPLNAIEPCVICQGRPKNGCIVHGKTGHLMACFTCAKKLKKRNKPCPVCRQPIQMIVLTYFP
CSC inhib: cancer stem cell inhibition. cancer stem cell-like cells viability, luminescence. AID 2717. inhibition, % at 7.5 µM. 1.1% of 300,000 active; in the data active means inhibition above about 75%; tested in HMLE shEcad cells
GRIN3A LBD mod: NR3A (human) ligand-binding domain modulation | AID 1259313 | NR3A LBD differential scanning fluorimetry, Tm shift; 0% = protein alone, 100% = glycine-bound protein | 2.5% of 340,000 active | Tm shift relative to glycine control, % at 25 µM;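 active means melting temperature shift of at least 10% of the positive control shift, at one fixed dose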
SKKanGAS inh: SKKanGAS growth inhibition | inhibition, % at 7.5 µM | 1.3% of 300,000 active | S. pyogenes SKKanGAS, kanamycin growth, BacTiter-Glo, 6 h;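 active means mean replicate score, as percent of positive control median, at least 50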;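 further: strain carries kanamycin resistance gene driven by streptokinase promoter and grows in 40 µg/ml kanamycin; loss of luminescence reflects streptokinase promoter inhibition or plain growth inhibition; 0% = median of DMSO wells and 100% = positive control at its reference dose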
Beta apoptosis: beta cell apoptosis inhibition. INS-1E cytokine-induced death, ATP luminescence, 48 h; percent of positive-control rescue, neutral wells zero. protection from apoptosis, % (concentration not given with the values). 0.8% of 300,000 active;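 active means Every replicate reaches about 75%, or at least half do and their mean reaches it too, limit read from the data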;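 further: 0% = cytokine-treated negative control wells and 100% = positive control rescue; higher means more ATP so stronger rescue from cytokine killing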
MPTP inh: blocks calcium-induced mitochondrial swelling; inhibition, % at 10 µM; isolated mouse mitochondria, Ca2+ swelling absorbance, 30 min; 1.4% of 360,000 active;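 active means inhibition of 50% or more, scaled per plate between neutral and stimulator controls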;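 further: 0% = DMSO wells given calcium and 100% = 1 mM EGTA wells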
MPTP counter: mitochondrial membrane potential, counter-screen; shares compounds with MPTP inh; isolated mitochondria, Rhodamine 123 fluorescence; inhibition, % at 10 µM; 78% of 5,000 active; in the data active means inhibition above about 22%;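 further: 0% = DMSO vehicle and 100% = positive control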
MPTP abs DR: MPTP inhibition, dose response swelling confirmation | IC50, µM | isolated mitochondria swelling, absorbance | AID 651561 | shares compounds with MPTP inh | 58% of 780 active; in the data active means IC50 below about 20 µM
MPTP counter DR: active in counter-screen for permeability transition pore inhibitors; shares compounds with MPTP inh; isolated mitochondria counterscreen, fluorescence read-out; IC50, µM; 49% of 780 active; AID 651564; in the data active means IC50 below about 80 µM
* marks the source's active call; other numbers are inactive results; i = inactive; ? = inconclusive; / = no result given.

SMILES | Mdm2-MdmX inh | CSC inhib | GRIN3A LBD mod | SKKanGAS inh | Beta apoptosis | MPTP inh | MPTP counter | others
[N-]=[N+]=NC(c1ccccc1)C(NC(=O)c1cc(C(F)(F)F)cc(C(F)(F)F)c1)c1ccccc1 (centres undefined) | / | / | / | / | / | 68* | 103*
Cc1noc(C)c1C(=O)OC(C)C(=O)N(C)c1ccccc1 (centres undefined) | -17 | / | 2 | / | -7 | 0 | /
O=C(C(=O)c1cc(Br)ccc1O)c1cc(Br)ccc1O | / | / | 20* | / | / | 95* | 97*
Cc1onc(-c2ccc(Cl)cc2)c1-c1ccnc(SCC(=O)Nc2cc(Cl)cc(Cl)c2)n1 | 5 | 16 | 0 | 11 | -5 | 50* | 51*
CN(C)Cc1c(C(=O)N/N=C/c2ccc(OCc3ccc(F)cc3)cc2)nnn1-c1nonc1N | 14 | -1 | 7 | -3 | -1 | 4 | /
CC(C)(C)NC(=O)CN(C(=O)c1snc(C(=O)NC2CCCCC2)c1N)c1ccc(F)cc1 | 8 | / | -5 | 2 | 10 | 1 | /
NS(=O)(=O)c1ccc(CCNC(=O)COC(=O)/C=C/c2ccc(Cl)cc2)cc1 | 7 | -1 | -2 | -29 | 3 | 2 | /
COc1ccccc1C1C2=C(N=c3s/c(=C/c4cccc(OCC(=O)O)c4)c(=O)n31)c1ccccc1CC2 (centres undefined) | / | 48 | 4 | / | -3 | 4 | /
O=C(Nc1cccc(Br)c1)c1cc(S(=O)(=O)N2CCOCC2)cs1 | 20 | 4 | 2 | ? | 0 | -3 | /
CCc1ccc(Nc2n[n+](-c3ccccc3)c(-c3cccc(C)c3)s2)cc1 | 3 | 27 | 2 | / | 69 | 2 | /
Cc1cccc(Nc2c3c(nc4ccccc24)CCC3)c1 | 27 | 39 | -4 | 13 | 34 | 78* | 74*
CCc1ccccc1NC(=S)NCCSc1ccc(Cl)cc1 | 8 | 20 | -1 | 50* | -3 | 94* | 94*
O=C1c2ccccc2-c2cccc(NS(=O)(=O)c3ccc(C(F)(F)F)cc3)c21 | 47 | 38 | 2 | 35 | -5 | 64* | 38*
COC(=O)C1=C(C)N(Cc2ccccc2)C(=O)N[C@H]1c1cccc(C(F)(F)F)c1 | 11 | 23 | -2 | 5 | -6 | 0 | /
CCN(CC)S(=O)(=O)c1ccc(NN=c2c(=O)c3ccccc3c2=O)cc1 | 3 | -6 | 1 | -5 | 3 | 1 | /
CCOC(=O)C1(Cc2ccc(OC)cc2)CCN(S(C)(=O)=O)CC1 | -16 | 0 | 0 | -6 | -7 | -3 | /
COc1ccc(C)cc1S(=O)(=O)N1CCC(C(=O)NC2CCCC2)CC1 | -9 | -12 | -1 | -2 | / | -1 | /
COc1ccc(OCCOC(=O)c2[nH]c(C)c(C(C)=O)c2C)cc1 | 13 | 10 | 3 | -17 | 21 | 56* | 31*
CC1Cc2cc(S(=O)(=O)NCc3ccccc3)ccc2N1C(=O)C1CC1 (centres undefined) | 9 | -11 | -1 | 0 | 10 | 12 | /
O=C(Nc1nnc(SCc2ccc(F)cc2)s1)c1cccnc1Cl | 31 | 6 | -4 | 12 | -5 | 0 | /
CC(C(=O)NC1CCCC1)n1c(-c2ccccn2)nc2ccccc21 (centres undefined) | / | / | / | / | / | 1 | /
CCOC(=O)c1c(C)[nH]c(C(=O)N/N=C\c2ccccc2Cl)c1C | 49 | 53 | -5 | 10 | 4 | 92* | 88*
CC1(C(=O)NS(=O)(=O)c2cccc(Cl)c2)CCN1C(=O)CCc1ccccc1 (centres undefined) | / | / | / | / | / | -1 | /
C[C@H](NC(=O)C[C@@H]1CC[C@H]2[C@@H](COC[C@H](O)CN2Cc2ccc(C(F)(F)F)cc2)O1)c1ccccc1 | / | / | / | / | / | 3 | /
O=C(Nc1ccc(Cl)cc1)OCc1ccccn1 | -117 | 10 | 22* | -7 | -7 | 91* | 85*
SMILES | Mdm2-MdmX inh | CSC inhib | GRIN3A LBD mod | SKKanGAS inh | Beta apoptosis | MPTP inh | MPTP counter | others
N=C(N)SCc1cn(-c2ccccc2)nc1-c1ccc(Br)cc1 | / | / | -9 | 34 | / | 76* | -10
COc1ccc(NC(=S)Nc2cccc([N+](=O)[O-])c2)cc1 | -11 | 4 | 23* | 0 | -5 | 85* | 87*
COc1cccc(NC(=O)CSc2nc3scc(C)c3c(=O)[nH]2)c1 | -1 | 10 | -3 | 16 | 7 | 1 | /
O=C(CSc1nc(N2CCOCC2)nc(N2CCOCC2)n1)Nc1ccc([N+](=O)[O-])cc1 | 26 | 26 | 0 | -7 | 0 | 1 | /
COc1cccc(CNc2cnc3ccccc3c2)c1O | -49 | 7 | 5 | 8 | / | 62* | 62*
O=C(Nc1ccc(Cl)cc1)OCc1cn(-c2ccc(Cl)cc2)nn1 | -16 | 7 | -4 | -9 | 1 | 85* | 83*
O=C(Nc1ccc(Cl)c(Cl)c1)Nc1nnc(-c2ccncc2)s1 | / | 53 | 13* | / | 44 | 102* | 87*
NC(=O)N/N=C/c1cn(-c2ccccc2)nc1-c1ccccc1 | -13 | 20 | -13 | 0 | 9 | -2 | /
O=C1CSCN1c1ccc(Cl)cc1 | -6 | -8 | -1 | -11 | -3 | 0 | /
O=C1NC(=S)SC1=Cc1ccc(Cl)cc1 | / | / | 6 | / | / | 95* | 79*
O=C(N/N=C/c1cc2c(cc1Br)OCO2)c1ccccn1 | -41 | 3 | -1 | 3 | 16 | 1 | /
CCOc1ccc(S(=O)(=O)N2CCN=C2c2ccccc2)c(C)c1C | 7 | 3 | 1 | -1 | -6 | -2 | /
CC(C)Cc1ccc(C(C)C(=O)Nc2ccccc2O)cc1 (centres undefined) | 26 | 21 | -1 | -3 | 61 | 90* | 95*
CC(C)(C)OC(=O)N[C@H](Cc1ccccc1)C(=O)N1CCC[C@@H]1C(=O)O | 12 | -9 | 1 | -5 | -5 | 0 | /
CCCCOc1ccc(C(=O)Nc2ccc(N3CCN(C)CC3)cc2)cc1 | 12 | / | -4 | 1 | 9 | 90* | -8 | MPTP abs DR=i;MPTP counter DR=>80
CCOc1cc(/C=N/NC(=O)C(N)=O)cc(Br)c1O | 12 | 0 | -2 | 4 | 3 | -2 | /
Cc1noc(C)c1C(=O)Nc1sc(C)c(-c2ccccc2)c1C#N | 23 | / | -7 | 11 | 33 | 74* | 80*
COc1ccc(NC(=S)NNc2ccc([N+](=O)[O-])cc2S(=O)(=O)Nc2ccc(C)cc2C)cc1 | 8 | 12 | 23* | 65* | 13 | 97* | 56*
